High-throughput results (PubChem)
BAZ2B inh: blocks human BAZ2B; Q9UIF8; AlphaScreen BAZ2B-H3K14Ac peptide displacement; Potency, µM (series often up to 114 µM), without a hit: at the highest dose activity change, negative = inhibition, usual class: inhibitors; 4.4% of 360,000 active; also: potency is read from the fitted curve at half-maximal effect; % is scaled to controls: 0 for no effect and ±100 for the full control effect; nearly all actives have a fitted effect of over 60% in size
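Multi-concentration screen (max 110 uM) measuring displacement of acetylated histone H3 peptide from BAZ2B by AlphaScreen, using 50 nM protein, 50 nM peptide and 10 ug/mL streptavidin donor plus Ni-chelate acceptor beads.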
HP1b chromo inh: HP1-beta chromodomain-methylated histone interaction inhibition. Potency, µM (series often up to 114 µM), inactives show top-dose activity change, negative = inhibition, actives largely listed as inhibitors. AlphaScreen HP1-beta / biotin-H3K9me3 peptide binding. AID 540317. P83916. 0.56% of 390,000 active; also: potency is read from the fitted curve at half-maximal effect; nearly all actives have a fitted effect of over 70% in size
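HP1-beta protein (50 nM final) preincubated 30 min at room temperature with biotinylated H3(1-18)K9me3 peptide (50 nM) in PBS pH 7.4, 0.01% Tween-20, then compound added for 30 min. AlphaScreen streptavidin donor/nickel chelate acceptor beads (10 ug/mL final), 30 min dark, luminescence read.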
PLK1 PBD inh: PLK1 (human) polo-box domain binding inhibition | AID 720504 | P53350 | Potency, µM, inactives show max response, negative = inhibition, actives largely listed as inhibitors | 2.8% of 360,000 active | Plk1 PBD binding of FITC phosphopeptide, fluorescence polarization; also: potency is read from the fitted curve at half-maximal effect; series mostly up to about 57 µM; % is scaled to controls: 0 for no effect and ±100 for the full control effect; nearly all actives have a fitted effect of over 65% in size
PI5P4Ka inh: inhibitors of human PI5P4K alpha; PI5P4Kalpha enzyme, ADP-Glo luminescence, 60 min; active compounds read low; max response, %; 1.2% of 330,000 active; active = max response of -50% or lower; inconclusive = between -30% and -50%; inactive = -30% or higher; also: value at the top dose of about 77 µM; % is scaled to controls: 0 for no effect and ±100 for the full control effect
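Human PI5P4Kalpha with substrate in 0.038 M HEPES pH 7.4, 0.28 mM EGTA, 0.1% CHAPS, 5% DMSO; reaction started with 5 microM ATP (final), 60 min at room temperature. ADP formed read by ADP-Glo luminescence.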
G9a inh: inhibitors of human histone lysine methyltransferase G9a. G9a H3K9 monomethylation, AlphaScreen, 2 h. 8.8% of 350,000 active. Potency, µM (titrated, usually from 102 µM), without a hit: at the top dose activity, negative = inhibition, actives largely listed as inhibitors. AID 504332; also: potency is read from the fitted curve at half-maximal effect; % is scaled to controls: 0 for no effect and ±100 for the full control effect; nearly all actives have a fitted effect of over 75% in size
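Using a bead-based AlphaScreen, monomethylated H3K9 product from 2 h room-temperature reactions (G9a 20 nM, peptide 500 nM, SAM 20 uM) was detected with 0.5 ug/mL rabbit anti-H3K9me1 antibody.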
JMJD2A Tudor: blocks the human JMJD2A Tudor domain. AID 504339. 4.4% of 390,000 active. Potency, µM (series often up to 114 µM), without a hit: top-dose activity change, negative = inhibition, hits mostly inhibitors. AlphaScreen JMJD2A-Tudor / H3K4me3 peptide binding. O75164; also: potency is read from the fitted curve at half-maximal effect; % is scaled to controls: 0 for no effect and ±100 for the full control effect; nearly all actives have a fitted effect of over 50% in size
Target sequence (O75164 whole entry, looked up, the tested form may be a part): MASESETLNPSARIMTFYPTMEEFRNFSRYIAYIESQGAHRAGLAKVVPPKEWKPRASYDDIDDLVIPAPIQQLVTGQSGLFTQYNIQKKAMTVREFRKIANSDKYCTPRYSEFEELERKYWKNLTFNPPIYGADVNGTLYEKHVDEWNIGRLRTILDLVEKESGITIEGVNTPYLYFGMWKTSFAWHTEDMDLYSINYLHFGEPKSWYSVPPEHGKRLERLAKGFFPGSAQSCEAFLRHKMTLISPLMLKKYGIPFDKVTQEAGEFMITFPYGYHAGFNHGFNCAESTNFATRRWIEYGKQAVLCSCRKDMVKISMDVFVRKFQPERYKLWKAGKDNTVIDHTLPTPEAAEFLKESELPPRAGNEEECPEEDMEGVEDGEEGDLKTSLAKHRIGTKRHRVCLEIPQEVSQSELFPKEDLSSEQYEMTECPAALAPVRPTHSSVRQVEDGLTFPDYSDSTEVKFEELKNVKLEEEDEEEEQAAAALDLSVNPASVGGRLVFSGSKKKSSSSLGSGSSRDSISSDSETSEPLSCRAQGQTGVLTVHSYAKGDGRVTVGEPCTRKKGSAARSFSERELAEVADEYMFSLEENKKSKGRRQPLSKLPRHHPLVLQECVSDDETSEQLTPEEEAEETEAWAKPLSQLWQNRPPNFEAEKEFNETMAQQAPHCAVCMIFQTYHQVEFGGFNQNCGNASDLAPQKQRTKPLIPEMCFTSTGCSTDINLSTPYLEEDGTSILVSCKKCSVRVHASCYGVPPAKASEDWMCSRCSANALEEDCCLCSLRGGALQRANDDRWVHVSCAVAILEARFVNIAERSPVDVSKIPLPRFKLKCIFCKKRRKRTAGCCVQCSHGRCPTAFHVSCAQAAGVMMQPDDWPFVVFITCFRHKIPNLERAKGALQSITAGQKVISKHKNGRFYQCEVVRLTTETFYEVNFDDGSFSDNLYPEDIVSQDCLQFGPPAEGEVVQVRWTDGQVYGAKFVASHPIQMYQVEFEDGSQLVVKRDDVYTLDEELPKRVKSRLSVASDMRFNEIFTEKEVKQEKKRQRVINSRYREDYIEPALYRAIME
Starred values were filed as active, the others as inactive; [ ] = remark or other dose. Rows were chosen to be rich in hits. Some 12% of all compounds tested hit in one or more screens of this group. Unless noted, calls follow the shape of the dose curve; as a rule, active = well fitted curve in the direction sought with a large enough effect; inconclusive = small, poorly fitted or top-dose-only effect, or another doubt; inactive = no such curve, though single readings can be large; an effect the other way counts as inactive or inconclusive.

`O=C(/C=C/c1ccccc1)NCCc1c[nH]c2ccccc12` gave HP1b chromo inh inconclusive, PLK1 PBD inh -5%, PI5P4Ka inh 1 and JMJD2A Tudor -32%.
Cc1ccc(C)c(N2CCN(C(=O)c3cc4c(=O)n(Cc5ccco5)ccc4nc3C)CC2)c1 was read as BAZ2B inh inconclusive, HP1b chromo inh -13%, G9a inh -36%[59 µM] and JMJD2A Tudor inconclusive.
`C#CCOCCOCCOCCNc1nc(N2CCN(C(=O)CCCCCCCCCCNC(=O)[C@H](CCCCN)n3cc(CCCC(=O)O)nn3)CC2)nc(N2CCN(C(=O)CCCCCCCCCCNC(=O)[C@@H]([C@H](C)O)n3cc(C)nn3)CC2)n1` gave BAZ2B inh -31%, HP1b chromo inh -6%, PLK1 PBD inh -4%, PI5P4Ka inh -11, G9a inh 2%[2.33 µM] and JMJD2A Tudor inconclusive.
Screening Cn1cccc1Cc1nnc(SCC(=O)Nc2nccs2)n1CCc1ccccc1 returned BAZ2B inh inconclusive, HP1b chromo inh 18%, PLK1 PBD inh -7%, PI5P4Ka inh -7, G9a inh 50µM* and JMJD2A Tudor inconclusive.
For Cc1ccc(C)c(OCCC(=O)OCC(=O)NCCc2ccc(S(N)(=O)=O)cc2)c1 the results were BAZ2B inh 1%, HP1b chromo inh 29%, PLK1 PBD inh -1%, PI5P4Ka inh 7, G9a inh -12% and JMJD2A Tudor -10%.
O=C(Cn1cc(S(=O)(=O)N2CCCC2)c(S(=O)(=O)N2CCCC2)c1)Nc1ccccc1 was read as BAZ2B inh 7%[57.1 µM], HP1b chromo inh 4%, G9a inh -8%[59 µM] and JMJD2A Tudor -19%.
`CCOc1cc(S(=O)(=O)n2ccnc2)ccc1Cl` gave BAZ2B inh 79µM*, HP1b chromo inh 6%, PLK1 PBD inh -5%, PI5P4Ka inh 1, G9a inh inconclusive and JMJD2A Tudor 6%.
`CC(=O)c1cccc(S(=O)(=O)Nc2ccccc2N2CCOCC2)c1` gave HP1b chromo inh 40%, PLK1 PBD inh -10%, PI5P4Ka inh 6 and JMJD2A Tudor -6%.
`CN1C(=O)C(CC(=O)Nc2ccc(Cl)cc2)N(Cc2ccco2)C1=S` (stereo not given) gave BAZ2B inh inconclusive, HP1b chromo inh 13%, PLK1 PBD inh -18%, PI5P4Ka inh inconclusive, G9a inh 45µM* and JMJD2A Tudor -32%.
`Cc1cc(C)c2c(c1)c(C)cc1nnc(SCC(=O)c3cccs3)n12` gave BAZ2B inh 1%, HP1b chromo inh 6%, PLK1 PBD inh 0%, PI5P4Ka inh 0, G9a inh 3.2µM* and JMJD2A Tudor inconclusive.
For COc1ccc(/C=C2\SC(=S)N(N3CCOCC3)C2=O)c(OC)c1 the results were BAZ2B inh 24%, HP1b chromo inh inconclusive, PLK1 PBD inh -1%, PI5P4Ka inh -6, G9a inh 46%[59 µM] and JMJD2A Tudor inconclusive.
`O=c1c(N2CCN(c3ccc(F)cc3)CC2)csc2ccc(F)cc12` gave BAZ2B inh -29%, HP1b chromo inh 25%[57 µM], G9a inh -5%[59 µM] and JMJD2A Tudor -16%.
`CCS(=O)(=O)C1=NN2C(=N)/C(=C\c3ccc(OS(=O)(=O)c4ccccc4)cc3)C(=O)N=C2S1` gave BAZ2B inh 50µM*, HP1b chromo inh 5%, PLK1 PBD inh 21µM*, PI5P4Ka inh -79*, G9a inh 40µM* and JMJD2A Tudor inconclusive.
Brc1cccc(-c2nnc3sc(CNCc4ccco4)cn23)c1 was read as BAZ2B inh -21%, HP1b chromo inh 21%, PLK1 PBD inh -15%, PI5P4Ka inh -22, G9a inh 45µM* and JMJD2A Tudor -29%.
For Cc1ccc(C(=O)NCC(=O)OCC(=O)c2cc(C)n(Cc3ccco3)c2C)cc1 the results were BAZ2B inh inconclusive, HP1b chromo inh inconclusive, PLK1 PBD inh -5%, PI5P4Ka inh -11, G9a inh 45µM* and JMJD2A Tudor inconclusive.
`COc1ccc(C(NC(=O)c2ccco2)c2ccc(OC)c(OC)c2)cc1OC` gave BAZ2B inh 10%, HP1b chromo inh 26%, PLK1 PBD inh 1%, G9a inh 4% and JMJD2A Tudor -6%.
